From PubChem BioAssay (NCATS)
Results filed as inconclusive are left out. A call without a number means that no potency is given here. Active and inactive are the calls of the source. Calls follow the shape of the dose curve; as a rule, active = well fitted cell-killing curve with a large enough effect; inconclusive = small, poorly fitted or top-dose-only effect; inactive = flat fitted curve, though single readings scatter. Non-standard residues stand in square brackets, D forms with d. Residues, ends and D or L forms follow the SMILES beside them. *: point of attachment. Sta = CC(C)C[C@H](N)[C@@H](O)CC(=O)O; Isovaleryl = CC(C)CC(=O)*

Experiment: qHTS of pediatric cancer cell lines to identify multiple opportunities for drug repurposing: Confirmatory screen for SK-N-SH cells (AID 1347129);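 also: cells exposed to compound for 48 h before viability read; nearly all actives have a fitted effect of over 60% in size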
Settings: SK-N-SH neuroblastoma cell viability; series mostly up to 46.1 µM
From the text: Drug repurposing or repositioning has been offered as a strategy for drug development in oncology programs. This approach has special potential for childhood cancers and other rare or orphan diseases, where the expected return on new drug development has been a disincentive to pharmaceuticals.
In this project we exploit the poly-pharmacology of drugs to discover new indications via phenotypic screening of a panel of 19 well-characterized cell lines derived from solid tumors seen in children and adolescents. The goal is to identify approved drugs with previously unrecognized anticancer properties that has the potential to reveal new mechanisms and biological processes involved in carcinogenesis or drug resistance. We employed a titration-based paradigm (quantitative high-throughput screening or qHTS), where all compounds were tested at multiple concentrations for their effect on cell viability. Concentration-response curves (CRCs) were derived directly from the primary screen, and both potency and efficacy values were used to identify compounds with robust bioactivity profiles. We screened the NIH Chemical Genomics Center (NCGC) Pharmaceutical Collection (NPC) and Mechanism Interrogation Plate (MIPE) small molecule collections of approved and investigational compounds against these cell lines; and measured metabolically active cells after 48 hours of compound treatment as a proxy for cell viability.
Assay Submitter: Nathalia J. Martinez, National Center for Advancing Translational Sciences, National Institutes of Health, Rockville, MD, USA; email: natalia.martinez@nih.gov
[1] Shen, M et al. Quantitative high-throughput phenotypic screening of pediatric cancer cell lines identifies multiple opportunities for drug repurposing. Oncotarget 2017 Dec 19;9(4):4758-4772. PMID 29435139.
The cells were obtained from University of North Carolina (UNC), Pediatric Preclinical Testing Program (PPT), and Coriell Institute (CI).
qHTS cell viability assay:
Cells were assayed in growth media at a density of 500-1,000 cells/well. Five microliters of cells were dispensed into 1,536-well, white, solid-bottom, TC-treated plates (Greiner Bio One) using a multidrop dispenser and incubated at 37 degrees C, 5% CO2, under a humidified atmosphere for 5 hours. Twenty-three nanoliters of compounds and controls (neutral control DMSO or positive control bortezomib at final concentration of 2.3 µM) were subsequently transferred by Kalypsys pintool. For primary screens, the MIPE collection was tested at 11-point dilutions (final concentrations range from 0.78 nM to 46 µM) and the NPC collection at 8-point dilutions (final concentrations range from 0.59 nM to 46 µM). Compounds tested in follow-up screens were assayed at 11-point dilutions. Cells were incubated for 48 hours, followed by addition of 3 µL of CellTiter-Glo (Promega). After a 15 min incubation at room temperature, samples were analyzed for luminescence intensity using a ViewLux High-throughput CCD imager equipped with clear filters.
Potency is read from the fitted curve at half-maximal effect.

Row | Compound | Potency
1 | CC(C)CC(=O)N[C@H](C(=O)N[C@H](C(=O)N[C@@H](CC(C)C)[C@@H](O)CC(=O)N[C@@H](C)C(=O)N[C@@H](CC(C)C)[C@@H](O)CC(=O)O)C(C)C)C(C)C (Isovaleryl-VV[Sta]A[Sta]-OH) | inactive
2 | CS(=O)(=O)OCCCCOS(C)(=O)=O | inactive
3 | CC(S)C(=O)NCC(=O)O (configuration not stated) | inactive
4 | CCN(CC)CCOc1ccc(Nc2ncc3cc(-c4c(Cl)cccc4Cl)c(=O)n(C)c3n2)cc1 | 0.833 µM (active)
5 | Oc1ccc(-c2nc(-c3ccc(F)cc3)c(-c3ccncc3)[nH]2)cc1 | 5.26 µM (active)
6 | Nc1ccn([C@@H]2O[C@H](CO)[C@@H](O)C2O)c(=O)n1 (some centres not stated) | inactive
7 | C[C@]12CCC(=O)C=C1CC[C@@H]1[C@H]2[C@@H](O)C[C@@]2(C)[C@H]1CC[C@]2(O)C(=O)CO | inactive
8 | Nc1nc(OCc2ccccc2)c2[nH]cnc2n1 | inactive
9 | CCN(CCO)CCCC(C)Nc1ccnc2cc(Cl)ccc12 (configuration not stated) | inactive
10 | O=C(NCC1CCCCN1)c1cc(OCC(F)(F)F)ccc1OCC(F)(F)F (configuration not stated) | inactive
11 | C=C(c1ccc(C(=O)O)cc1)c1cc2c(cc1C)C(C)(C)CCC2(C)C | inactive
12 | O=C(CCc1ccc(O)cc1)c1c(O)cc(O)cc1O | inactive
13 | Cc1c(C(=O)NN2CCCCC2)nn(-c2ccc(Cl)cc2Cl)c1-c1ccc(Cl)cc1 | inactive
14 | CN(C)c1ccc(O)c2c1C[C@H]1C[C@H]3[C@H](N(C)C)C(=O)C(C(N)=O)=C(O)[C@@]3(O)C(=O)C1=C2O | 11.8 µM (active)
15 | Nc1ncn([C@H]2C[C@H](O)[C@@H](CO)O2)c(=O)n1 | inactive
16 | COc1cc(C(C)=O)ccc1OCCCN1CCC(c2noc3cc(F)ccc23)CC1 | inactive
17 | CCc1nc(N)nc(N)c1-c1ccc(Cl)cc1 | inactive
18 | Cc1nc(Nc2ncc(C(=O)Nc3c(C)cccc3Cl)s2)cc(N2CCN(CCO)CC2)n1 | 4.18 µM (active)
19 | O=C1c2c(O)cc(O)cc2OC(c2ccc(O)c(O)c2)C1O (configuration not stated) | inactive
20 | Cc1ccc(NC(=O)c2ccc(CN3CCN(C)CC3)cc2)cc1Nc1nccc(-c2cccnc2)n1 | inactive
21 | Cc1ccc(Nc2nccc(N(C)c3ccc4c(C)n(C)nc4c3)n2)cc1S(N)(=O)=O | 18.7 µM (active)
22 | CCN(CC)C(=S)SSC(=S)N(CC)CC | inactive
23 | CCOc1cc(CC(=O)N[C@@H](CC(C)C)c2ccccc2N2CCCCC2)ccc1C(=O)O | inactive
24 | c1cnc2cc3c(cc2n1)C1CNCC3C1 | inactive
25 | CN(C)c1ccc2nc3ccc(=[N+](C)C)cc-3sc2c1 | 4.18 µM (active)
26 | Cc1cc(C2CCCCC2)n(O)c(=O)c1 | 2.35 µM (active)
27 | CC(C)C[C@H](NC(=O)[C@H](Cc1ccccc1)NC(=O)c1cnccn1)B(O)O | 0.0332 µM (active)
